# Results from PMC4336329 (PLoS ONE, 2015).
# Hit rate of the full screen: of about 310,000 compounds, about 14,000 (4.5%) showed an effect of 50% or more. Effects have a minus sign here. The list comes from a sample in which strong results are over-represented; it also holds similar structures and randomly drawn compounds.
# Molecular target: human ether-à-go-go-related gene (hERG) potassium channel (human, UniProt Q12809)
# Experiment: primary screen, population patch clamp on CHO cells stably expressing hERG; higher = less effect of the substance
# Procedure: Briefly, Chinese hamster ovary (CHO) cells stably expressing the hERG channel were dislodged from tissue culture flasks and dispensed into PPC plates. […] During the recording, background leak currents were estimated by a 100 ms step to -80 mV from an initial holding potential of -70 mV and subtracted from the subsequent current measurement. The campaign was conducted in two phases using slight differences in recording protocol. In the first phase, the initial voltage pulse used a 100 ms step to -30 mV from a holding potential of -70 mV, a 2 s conditioning step to +25 mV, and a 2 s test step to -30 mV. During the second phase of the screen, the potential during the conditioning step was raised to +45 mV. In both phases of the campaign, a secondary voltage pulse was applied using the same parameters as the second phase initial pulse. The initial and secondary pulses were applied in the absence of compound, and upon application of 1 μM and 10 μM test concentrations. […]
# 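Note: peak tail current of the secondary pulse compared with the same well before compound.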
# Sequence of human ether-à-go-go-related gene (hERG) potassium channel (Q12809 whole entry, looked up): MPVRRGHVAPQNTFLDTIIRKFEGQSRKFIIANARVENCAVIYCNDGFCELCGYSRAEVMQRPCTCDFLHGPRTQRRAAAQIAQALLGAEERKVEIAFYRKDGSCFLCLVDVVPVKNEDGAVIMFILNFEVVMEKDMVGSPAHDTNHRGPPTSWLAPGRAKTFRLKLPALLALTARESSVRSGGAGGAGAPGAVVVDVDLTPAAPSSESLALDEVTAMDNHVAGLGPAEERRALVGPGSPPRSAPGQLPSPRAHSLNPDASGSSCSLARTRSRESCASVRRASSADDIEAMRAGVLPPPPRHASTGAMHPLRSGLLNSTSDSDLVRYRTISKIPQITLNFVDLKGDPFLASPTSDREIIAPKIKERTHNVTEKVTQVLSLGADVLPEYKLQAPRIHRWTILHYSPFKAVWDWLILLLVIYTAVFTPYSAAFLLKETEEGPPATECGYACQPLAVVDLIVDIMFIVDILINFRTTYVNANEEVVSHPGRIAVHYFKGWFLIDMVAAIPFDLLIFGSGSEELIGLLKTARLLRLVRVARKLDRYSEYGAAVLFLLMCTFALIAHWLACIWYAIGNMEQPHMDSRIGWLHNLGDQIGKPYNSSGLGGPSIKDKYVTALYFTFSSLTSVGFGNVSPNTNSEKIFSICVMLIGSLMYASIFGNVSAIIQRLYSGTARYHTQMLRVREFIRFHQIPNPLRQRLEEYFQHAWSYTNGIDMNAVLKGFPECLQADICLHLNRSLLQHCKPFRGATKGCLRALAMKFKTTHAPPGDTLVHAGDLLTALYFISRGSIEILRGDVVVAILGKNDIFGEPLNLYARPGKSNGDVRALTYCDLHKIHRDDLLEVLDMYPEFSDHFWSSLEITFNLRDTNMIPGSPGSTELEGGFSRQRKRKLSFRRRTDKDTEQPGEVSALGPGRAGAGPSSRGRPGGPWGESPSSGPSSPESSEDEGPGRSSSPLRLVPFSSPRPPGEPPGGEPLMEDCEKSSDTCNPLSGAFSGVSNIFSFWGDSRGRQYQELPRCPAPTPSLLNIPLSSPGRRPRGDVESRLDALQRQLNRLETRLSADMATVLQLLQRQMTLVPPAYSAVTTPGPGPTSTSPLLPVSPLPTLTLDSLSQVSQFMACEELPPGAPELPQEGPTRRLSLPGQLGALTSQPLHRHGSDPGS
row,Compound,"hERG current change (%, negative = inhibition) at 10uM [%]"
1,CCc1nn2c(N3CCOCC3)cc(C)nc2c1-c1ccc(F)cc1,0.767
2,Cc1ccc(C(=O)C2=C(O)C(=O)N(Cc3cccnc3)C2c2cccc([N+](=O)[O-])c2)o1 (stereo not shown),-9.76
3,CCSC1=N/C(=C\c2ccccc2)C(=O)N1c1ccc(OC)cc1,6.36
4,O=C(CCCCCN1C(=O)[C@@H]2Cc3ccccc3CN2C1=O)Nc1cccc(F)c1,-67.9
5,COc1ccccc1C(=O)N/C(=C\c1ccc(Br)cc1)C(=O)NCC(=O)O,1.78
6,Cn1nccc1C(=O)Nc1ccn(C23CC4CC(CC(C4)C2)C3)n1,-11.6
7,N#Cc1ccc(C(=O)OCCCc2cc3ccccc3c(=O)o2)cc1,-69.4
8,COc1ccc(C(=O)Nc2sc3c(c2C(=O)O)CC(C)(C)OC3)cc1,-2.18
9,COc1ccccc1CNCc1ccc(C)cc1.O=C(O)C(=O)O,-6.14
10,O=c1[nH]c(=O)n(Cc2ccco2)c(O)c1/C=N/N1CCCCC1,3.21
11,CCCCCCn1c(SCC(=O)OC)nc2c1c(=O)[nH]c(=O)n2C,-70.1
12,CCN(C(=O)COC(=O)c1cn(-c2ccccc2)nc1-c1ccccc1)C1CCS(=O)(=O)C1 (stereo not shown),-75.9
13,OC1(c2cccs2)CN(c2ccc(Cl)cc2)C2=[N+]1CCCC2.[Br-] (stereo not shown),-59.5
14,C[C@]12C[C@H](O)[C@@H]3c4ccc(O)cc4CCC3[C@@H]1CCC2=O (stereo partly shown),9.39
15,COc1ccccc1-n1cnc2cc(C(=O)NC3CCCC3)ccc21,-65.5
16,CCCCn1nnnc1SCC(=O)Nc1ccc(C)cc1,2.26
17,C/C(=N/NC(=O)CNS(=O)(=O)c1ccc(C)cc1)c1cccc([N+](=O)[O-])c1,14.5
18,CCN(CC)CCN(C(=O)c1ccc(Br)s1)c1nc2cc3c(cc2s1)OCCO3.Cl,-1.19
19,CCN1/C(=C2/SC(=S)N(C)C2=O)C=Cc2cc(C)ccc21,-1.96
20,COc1cccc(OC)c1C(=O)Nc1ccc(Cc2ccncc2)cc1,8.86
21,CC(C)c1ccccc1OCC(=O)NCC(c1cccs1)N1CCOCC1 (stereo not shown),-50.2
22,COc1ccc2nc(C)cc(NCc3ccc(F)cc3)c2c1,-61.6

row,Compound,"hERG current change (%, negative = inhibition) at 10uM [%]"
1,Cl.OC1(c2ccccc2)CCN(Cc2ccccc2)C2CCCCC21 (stereo not shown),-15.6
2,CC(C)CN(C(=O)COC(=O)c1ccc2c(c1)OCCO2)c1c(N)n(Cc2ccccc2)c(=O)[nH]c1=O,5.66
3,COc1ccc(C(=O)N/N=C\c2ccoc2)cc1,20.8
4,CCOc1ccc(NC(=S)NC(=O)Cc2ccccc2)cc1,25.5
5,Cc1ccc(NC2CCCN(C(=O)c3ccccc3N3CCOCC3)C2)cc1C (stereo not shown),-0.641
6,Cc1ccc(-c2nnc(NCc3nc4ccccc4[nH]3)c3ccccc23)cc1S(=O)(=O)N1CCCCC1.Cl,-7.08
7,Clc1c(-c2nnc3n2CCC3)sc2ccccc12,10.4
8,Cc1cc(=O)n2nc(N3CCC(C(=O)NCc4cccnc4)CC3)sc2n1,7.16
9,CN1CCN(C(=O)C2=C[C@@H](c3coc4ccccc4c3=O)C[C@@H](OCCCCO)O2)CC1,0.749
10,O=C(O)c1cc2ccc3ccccc3c2[nH]1,1.56
11,COc1cccc(CN2CC(C(=O)N3CCCCCCC3)CCC2=O)c1 (stereo not shown),-2.24
12,COc1cc(CN2CCN(Cc3ccc(C)cc3)C(CCO)C2)ccc1O (stereo not shown),-19.6
13,O=C(CSc1nc2ccccc2[nH]1)NCCc1ccc(Cl)cc1,-20.9
14,Cc1cccc(NC(=O)CN2C(=O)N/C(=C\c3ccc(-c4cccc(C(=O)O)c4)o3)C2=O)c1,19.3
15,CC1(C)C2CC=C(CN3CCC(O)CC3)C1C2 (stereo not shown),-7.45
16,Cc1cc(N2CCN(c3ccccc3Cl)CC2)n2cc(-c3ccccc3)nc2n1,-53.9
17,COc1ccc(C(CNC(=O)c2ccc(Cl)s2)N2CCOCC2)cc1 (stereo not shown),-18.2
18,CCOC(=O)c1c(C)[nH]c(C(=O)OC(C)C(=O)NCc2ccccc2)c1C (stereo not shown),17.4
19,CCOc1ccccc1CN1CCN(C2CCC2)CC1CCO (stereo not shown),27.4
20,COc1ccc(OC)c(NC(=O)CSc2ccc(-c3cccnc3)nn2)c1,-17.6
21,COc1ccc(NC(=O)CCS(=O)(=O)c2cc3c(cc2Cl)NC(=O)CO3)cc1OC,9.57
